Test results taken from PubChem BioAssay (NCATS).
Where “and” joins values, the source holds several entries; their conditions need not be identical. Identical values can stand only once. Unmarked numbers belong to inactive results. Records with an inconclusive call do not appear. A call without a number means that no potency is given here. Calls of active or inactive are those of the source. Unless noted, calls follow the shape of the dose curve; as a rule, active = well fitted curve in the direction sought with a large enough effect; inconclusive = small, poorly fitted or top-dose-only effect, or another doubt; inactive = no such curve, though single readings can be large; an effect the other way counts as inactive or inconclusive.

tested on: astro; assay: Drug repurposing screens with cells derived from glioblastoma tumor samples (AID 1345199); conditions: viability, ATP luminescence, 48 h; series mostly up to 45.9 µM; also: nearly all actives have a fitted effect of over 40% in size; also: potency is read from the fitted curve at half-maximal effect
In short: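 Four patient lines of CD133+ GBM neurospheres were screened at several concentrations; hits were retested in those lines plus three slower-growing GBM lines, using 48-hour treatment and ATP-based viability.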

Q: For `O=[N+]([O-])c1c2ccccc2cc2ccccc12`, which Potency is on record?
A: The Potency was “inactive”.

Q: With `CN(C)[C@@H]1C(=O)C(C(N)=O)=C(O)[C@@]2(O)C(=O)C3=C(O)c4c(O)cccc4[C@@](C)(O)[C@H]3[C@H](O)[C@@H]12` as the compound, how does the Potency read?
A: The Potency was “inactive”.

Q: For `CN[C@@H]1C[C@@H](c2ccc(Cl)c(Cl)c2)c2ccccc21`, which Potency is on record?
A: The Potency was 20000 nM (active).

Q: For `C[N+](C)(C)CC(=O)O`, which Potency is on record?
A: The Potency was “inactive”.

Q: Which Potency does the source give for `C[C@]12N[C@H](Cc3ccccc31)c1ccccc12` here?
A: The Potency was “inactive”.

Q: With `c1ccc(C2(c3ccccc3)CC2C2=NCCN2)cc1` (stereo not drawn) as the compound, how does the Potency read?
A: Its Potency is “inactive”.

Q: For `CC(C)Oc1cccc(NC(=O)c2ccccc2C(F)(F)F)c1`, which Potency is on record?
A: Its Potency is “inactive”.

Q: For `CCCCc1ccc(C(=O)O)nc1`, which Potency is on record?
A: Its Potency is “inactive”.

Q: Which Potency does the source give for `NC1=NC(=O)N2CC12` (stereo not drawn) here?
A: Its Potency is “inactive”.

Q: Which Potency does the source give for `C[C@]12CC[C@@H]3[C@@H](CCC4=CC(=O)CC[C@@H]43)[C@@H]1CC[C@@H]2OC(=O)CCc1ccccc1` here?
A: The Potency was “inactive”.

Q: Which Potency does the source give for `CC(C)NC(C)Cc1ccc(I)cc1` (stereo not drawn) here?
A: Its Potency is “inactive”.

Q: With `CCCCC(CC)COC(=O)c1ccccc1C(=O)OCC(CC)CCCC` (stereo not drawn) as the compound, how does the Potency read?
A: Its Potency is “inactive”.

Q: With `NC(=O)CN1CC(O)CC1=O` (stereo not drawn) as the compound, how does the Potency read?
A: Its Potency is “inactive”.

Q: Which Potency does the source give for `C[C@]12CCC(=O)C(O)=C1CC[C@@H]1[C@H]3CCC(=O)[C@@]3(C)CC[C@@H]12` here?
A: Its Potency is “inactive”.

Q: For `C[C@@H]1[C@H](O)[C@@H](C)C=CC=CCCC=CC=CC=CC=C[C@H](O[C@H]2O[C@@H](C)[C@H](O)[C@@H](N)[C@@H]2O)CC2O[C@](O)(C[C@@H](O)[C@H](O)CC[C@@H](O)C[C@@H](O)C[C@@H](O)CC(=O)O[C@H]1C)C[C@H](O)[C@H]2C(=O)O`, which Potency is on record?
A: The Potency was “inactive”.

Q: For `CCCN(CCC)c1c([N+](=O)[O-])cc(S(N)(=O)=O)cc1[N+](=O)[O-]`, which Potency is on record?
A: The Potency was 31600 nM (active).

Q: With `ClC1=C(Cl)[C@]2(Cl)[C@@H]3[C@@H]4C[C@@H]([C@H]5O[C@@H]45)[C@@H]3[C@@]1(Cl)C2(Cl)Cl` as the compound, how does the Potency read?
A: Its Potency is “inactive”.

Q: Which Potency does the source give for `CCCN1CCC[C@H](c2cccc(O)c2)C1` here?
A: The Potency was “inactive”.

Q: Which Potency does the source give for `Nc1ccc([N+](=O)[O-])cc1` here?
A: The Potency was “inactive”.

tested on: not listed separately; assay: qHTS assay to identify inhibitors of the type 1 interferon - major histocompatibility complex class I in skeletal muscle: Counter screen cell viability and HiBit confirmation (AID 1347412); conditions: iHSKM muscle cells + IFN-b, HiBiT or CellTiter-Glo, 24 h; HiBiT; also: nearly all actives have a fitted effect of over 60% in size; also: potency is read from the fitted curve at half-maximal effect
In short: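 Human myoblast knock-in line, 4.0 ng/ml IFN-beta stimulation, 24 h compound treatment. Endpoints: HiBiT lytic luminescence (HLA-B level) and CellTiter Glo (ATP). Dosing 12 concentrations, 3-fold steps, 46 uM highest final.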

Q: Which Potency does the source give for `O=c1[nH]c2ccc(Cl)cc2c(N[C@@H]2CN3CCC2CC3)c1-c1nc2ccccc2[nH]1` here?
A: The Potency was 3.52 µM (active).

Q: With `Cc1[nH]nc2ccc(-c3cncc(OC[C@@H](N)Cc4c[nH]c5ccccc45)c3)cc12` as the compound, how does the Potency read?
A: The Potency was 1.11 µM (active).

Q: For `CC(C)[C@]12O[C@H]1[C@@H]1O[C@]13[C@]1(O[C@H]1C[C@H]1C4=C(CC[C@@]13C)C(=O)OC4)[C@@H]2O`, which Potency is on record?
A: Its Potency is 0.0625 µM (active).

Q: For `COc1ccc2c(c[n+](C)c3c4cc5c(cc4ccc23)OCO5)c1OC`, which Potency is on record?
A: The Potency was 7.01 µM (active).

Q: With `C/C=C(/C)C(=O)O[C@H]1C(C)=C2[C@H]([C@@H]1OC(=O)CCCCCCC)[C@@](C)(OC(C)=O)C[C@H](OC(=O)CCC)[C@@]1(O)[C@H]2OC(=O)[C@@]1(C)O` as the compound, how does the Potency read?
A: Its Potency is 0.0079 µM (active).

Q: Which Potency does the source give for `CC1=C(O)C(=O)C=C2C1=CC=C1[C@@]2(C)CC[C@@]2(C)[C@@H]3C[C@](C)(C(=O)O)CC[C@]3(C)CC[C@]12C` here?
A: The Potency was 0.787 µM (active).

Q: For `CC[C@@]1(O)C(=O)OCc2c1cc1n(c2=O)Cc2cc3ccccc3nc2-1`, which Potency is on record?
A: The Potency was 1.76 µM (active) and 1.98 µM (active).

same assay, conditions: iHSKM muscle cells + IFN-b, HiBiT or CellTiter-Glo, 24 h; Viability; at 45.9 µM (top of the series)

Q: Which activity change, negative = inhibition does the source give for `CN[C@@H]1C[C@@H](c2ccc(Cl)c(Cl)c2)c2ccccc21` here?
A: Its activity change, negative = inhibition is -20.4%.

Q: For `CC(C)[C@]12O[C@H]1[C@@H]1O[C@]13[C@]1(O[C@H]1C[C@H]1C4=C(CC[C@@]13C)C(=O)OC4)[C@@H]2O`, which activity change, negative = inhibition is on record?
A: The activity change, negative = inhibition was -10.5%.

Q: For `CCCCCC[C@H]1C(=O)O[C@H](C)[C@H](NC(=O)c2cccc(NC=O)c2O)C(=O)O[C@@H](C)[C@@H]1OC(=O)CC(C)C`, which activity change, negative = inhibition is on record?
A: Its activity change, negative = inhibition is -10.9%.

Q: Which activity change, negative = inhibition does the source give for `CC[C@@]1(O)C(=O)OCc2c1cc1n(c2=O)Cc2cc3ccccc3nc2-1` here?
A: The activity change, negative = inhibition was -5.85% and -9.34%.

molecular target: Nuclear receptor subfamily 1 group I member 2 (Rattus norvegicus) (UniProt Q9R1A7); assay: qHTS assay for small molecule activators of the rat pregnane X receptor (rPXR) signaling pathway (AID 651751; call rule not given here); conditions: rPXR reporter cells, luciferase (One-Glo), 24 h
Sequence (Q9R1A7 whole entry, looked up): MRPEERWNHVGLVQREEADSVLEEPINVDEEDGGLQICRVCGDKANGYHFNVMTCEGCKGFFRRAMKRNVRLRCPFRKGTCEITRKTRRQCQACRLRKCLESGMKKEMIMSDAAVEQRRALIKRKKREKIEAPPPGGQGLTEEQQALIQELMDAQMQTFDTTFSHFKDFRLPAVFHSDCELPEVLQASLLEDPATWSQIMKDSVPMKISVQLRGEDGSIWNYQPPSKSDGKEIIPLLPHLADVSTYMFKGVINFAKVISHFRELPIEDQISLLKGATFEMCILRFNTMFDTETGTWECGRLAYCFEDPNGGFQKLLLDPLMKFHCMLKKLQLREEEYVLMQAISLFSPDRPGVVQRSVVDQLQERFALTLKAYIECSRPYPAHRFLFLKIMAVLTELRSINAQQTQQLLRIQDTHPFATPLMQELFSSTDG

Q: Which max response does the source give for `CN(C)[C@@H]1C(=O)C(C(N)=O)=C(O)[C@@]2(O)C(=O)C3=C(O)c4c(O)cccc4[C@@](C)(O)[C@H]3[C@H](O)[C@@H]12` here?
A: The max response was 4.53% and -0.0906% and -2.17%.

Q: For `Clc1cnc(Oc2ccc(Oc3ncc(Cl)cc3Cl)cc2)c(Cl)c1`, which max response is on record?
A: The max response was 9.03%.

Q: Which max response does the source give for `O=C(O)CCCOc1ccc(Cl)cc1Cl` here?
A: Its max response is 8.43%.

Q: For `CN(C)NC(=O)CCC(=O)O`, which max response is on record?
A: The max response was -0.418% and -0.734%.

Q: Which max response does the source give for `COc1nn(CSP(=S)(OC)OC)c(=O)s1` here?
A: Its max response is -6.79%.

Q: With `CC(C)(O)C(=O)Nc1ccc([N+](=O)[O-])c(C(F)(F)F)c1` as the compound, how does the max response read?
A: The max response was -13.9%.

Q: With `Nc1ccc([N+](=O)[O-])cc1` as the compound, how does the max response read?
A: The max response was -0.553%.

tested on: not listed separately; assay: qHTS assay for small molecule activators of the human pregnane X receptor (PXR) signaling pathway (AID 720659; call rule not given here); conditions: DPX-2 HepG2 CYP3A4-luciferase, 24 h; series mostly up to 92.3 µM

Q: For `O=[N+]([O-])c1cc([N+](=O)[O-])c2ccccc2c1`, which outcome is on record?
A: The outcome was “inactive”.

Q: For `Clc1cnc(Oc2ccc(Oc3ncc(Cl)cc3Cl)cc2)c(Cl)c1`, which outcome is on record?
A: The outcome was “inactive”.

Q: For `O=C(O)CCCOc1ccc(Cl)cc1Cl`, which outcome is on record?
A: The outcome was “inactive”.

Q: Which outcome does the source give for `COc1nn(CSP(=S)(OC)OC)c(=O)s1` here?
A: Its outcome is “inactive”.

Q: With `CCCCCC[C@H]1C(=O)O[C@H](C)[C@H](NC(=O)c2cccc(NC=O)c2O)C(=O)O[C@@H](C)[C@@H]1OC(=O)CC(C)C` as the compound, how does the outcome read?
A: Its outcome is “inactive”.

Q: Which outcome does the source give for `Nc1ccc([N+](=O)[O-])cc1` here?
A: The outcome was “inactive”.
